Laboratory results reported in PubChem BioAssay AID1159580 (chemical genetic matrix, 2015).
About 2,000 (36%) of roughly 5,500 compounds were called active. Inconclusive results (about 18%) are left out. Cut-off read from the data, not from the text of the source: active = normalized growth mostly below about 0.91 (no sharp cut-off); inconclusive = no clear call, values can overlap the other calls; inactive = mostly above about 0.92. The list shows a part of the results.

Test: chemical genetic growth profiling, strain panel (AID 1159580);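 note: tested at 20 µM; growth read once vehicle control cultures reached saturation at 30 °C; 1 = growth at the plate median or of vehicle wells; lower values mean less growth of the strain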
Settings: S. cerevisiae deletion strains, growth OD
[1] = locus YAL021C, strain ccr4, hits give low values
[2] = locus YAL026C, strain drs2, hits give low values
[3] = locus YAL030W, strain snc1, hits give low values
[4] = locus YBL061C, strain skt5, hits give low values
[5] = locus YBR009C, strain hhf1, hits give low values
[6] = locus YBR023C, strain chs3, hits give low values
[7] = locus YBR171W, strain sec66, hits give low values
[8] = locus YBR231C, strain swc5, hits give low values
[9] = locus YBR279W, strain paf1, hits give low values
[10] = locus YCL011C, strain gbp2, hits give low values
[11] = locus YCL016C, strain dcc1, hits give low values
[12] = locus YCL069W, strain vba3, hits give low values
[13] = locus YCR088W, strain abp1, hits give low values
[14] = locus YDL005C, strain med2, hits give low values
[15] = locus YDL040C, strain nat1, hits give low values
[16] = locus YDR001C, strain nth1, hits give low values
[17] = locus YDR069C, strain doa4, hits give low values
[18] = locus YDR137W, strain rgp1, hits give low values
[19] = locus YDR159W, strain sac3, hits give low values
[20] = locus YDR297W, strain sur2, hits give low values
[21] = locus YDR334W, strain swr1, hits give low values
[22] = locus YDR335W, strain msn5, hits give low values
[23] = locus YDR392W, strain spt3, hits give low values
[24] = locus YEL003W, strain gim4, hits give low values
[25] = locus YEL037C, strain rad23, hits give low values
[26] = locus YEL061C, strain CIN8 (second series), hits give low values
[27] = locus YER015W, strain faa2, hits give low values
[28] = locus YER016W, strain bim1, hits give low values
[29] = locus YER111C, strain swi4, hits give low values
[30] = locus YER155C, strain BEM2 (second series), hits give low values
[31] = locus YFR010W, strain ubp6, hits give low values
[32] = locus YGL167C, strain pmr1, hits give low values
[33] = locus YGL173C, strain kem1, hits give low values
[34] = locus YGL227W, strain vid30, hits give low values
[35] = locus YGL240W, strain doc1, hits give low values
[36] = locus YGL253W, strain hxk2, hits give low values
[37] = locus YHR013C, strain ard1, hits give low values
[38] = locus YHR027C, strain rpn1, hits give low values
[39] = locus YHR030C, strain SLT2, hits give low values
[40] = locus YHR079C, strain IRE1, hits give low values
[41] = locus YHR142W, strain chs7, hits give low values
[42] = locus YJL092W, strain hpr5, hits give low values
[43] = locus YJL095W, strain BCK1 (second series), hits give low values
[44] = locus YJL095W, strain BCK1, hits give low values
[45] = locus YJL115W, strain asf1, hits give low values
[46] = locus YJL129C, strain trk1, hits give low values
[47] = locus YJL154C, strain vps35, hits give low values
[48] = locus YJL164C, strain tpk1, hits give low values
[49] = locus YJL166W, strain qcr8, hits give low values
[50] = locus YJR066W, strain TOR1, hits give low values
[51] = locus YKL160W, strain elf1, hits give low values
[52] = locus YKR026C, strain gcn3, hits give low values
[53] = locus YKR091W, strain srl3, hits give low values
[54] = locus YLL001W, strain dnm1, hits give low values
[55] = locus YLL026W, hits give low values
[56] = locus YLL041C, strain sdh2, hits give low values
[57] = locus YLR113W, strain HOG1, hits give low values
[58] = locus YLR221C, strain rsa3, hits give low values
[59] = locus YLR258W, strain gsy2, hits give low values
[60] = locus YLR262C, strain YPT6 (second series), hits give low values
[61] = locus YLR320W, strain mms22, hits give low values
[62] = locus YLR342W, strain FKS1, hits give low values
[63] = locus YLR357W, strain rsc2, hits give low values
[64] = locus YLR370C, strain arc18, hits give low values
[65] = locus YLR384C, strain iki3, hits give low values
[66] = locus YML120C, strain ndi1, hits give low values
[67] = locus YMR058W, strain fet3, hits give low values
[68] = locus YMR125W, strain sto1, hits give low values
[69] = locus YMR129W, hits give low values
[70] = locus YMR205C, strain PFK2, hits give low values
[71] = locus YMR231W, strain pep5, hits give low values
[72] = locus YNL071W, strain lat1, hits give low values
[73] = locus YNL183C, strain NPR1, hits give low values
[74] = locus YNL209W, strain ssb2, hits give low values
[75] = locus YNL248C, strain rpa49, hits give low values
[76] = locus YNL322C, strain KRE1 (second series), hits give low values
[77] = locus YNR049C, strain mso1, hits give low values
[78] = locus YOR001W, strain rrp6, hits give low values
[79] = locus YOR070C, strain gyp1, hits give low values
[80] = locus YOR080W, strain dia2, hits give low values
[81] = locus YOR083W, strain WHI5, hits give low values
[82] = locus YOR106W, strain vam3, hits give low values
[83] = locus YOR231W, strain MKK1, hits give low values
[84] = locus YOR265W, strain rbl2, hits give low values
[85] = locus YOR270C, strain vph1, hits give low values
[86] = locus YOR290C, strain snf2, hits give low values
[87] = locus YPL051W, strain arl3, hits give low values
[88] = locus YPL078C, strain atp4, hits give low values
[89] = locus YPL106C, strain sse1, hits give low values
[90] = locus YPL240C, strain hsp82, hits give low values
[91] = locus YPL256C, strain CLN2, hits give low values

Measured: normalized growth

OCc1c[nH]c2ccccc12
inactive: [1] 0.949 | [2] 0.991 | [3] 0.979 | [4] 0.969 | [5] 0.926 | [6] 0.955 | [7] 0.977 | [8] 0.953 | [9] 0.956 | [11] 0.957 | locus YCL061C, strain MRC1, hits give low values 1.01 | [12] 0.976 | [13] 0.971 | [14] 0.989 | [15] 0.981 | [16] 0.99 | [17] 0.974 | [19] 0.88 | locus YDR195W, strain ref2 1 | [20] 0.956 | [21] 1 | [22] 0.984 | [23] 0.856 | [25] 0.978 | [26] 0.975 | [27] 0.943 | [28] 0.977 | [29] 0.992 | [30] 0.966 | [31] 0.984 | [32] 0.978 | [33] 0.96 | [34] 0.983 | [35] 0.911 | [36] 0.98 | [37] 0.955 | [38] 0.96 | [39] 1.02 | [40] 1.05 | [41] 0.948 | [42] 0.979 | [43] 0.944 | [44] 0.979 | [45] 0.981 | [46] 0.879 | [47] 0.987 | locus YJL187C, strain SWE1, hits give low values 0.958 | [50] 0.961 | [51] 0.907 | [52] 0.998 | [53] 0.99 | [54] 1 | [55] 0.976 | [56] 0.979 | [57] 1 | [59] 0.939 | [63] 0.977 | [64] 0.982 | [65] 0.976 | [67] 0.991 | [68] 0.974 | [69] 1 | [71] 0.968 | [73] 0.931 | [74] 0.969 | [75] 0.997 | [76] 0.996 | [77] 0.99 | [79] 0.93 | [80] 1 | [81] 0.987 | [83] 1.04 | [84] 0.972 | [85] 0.974 | [86] 0.963 | [88] 0.983 | [89] 0.952 | [91] 1.08
active: [10] 0.815 | [18] 0.741 | [24] 0.8 | [48] 0.895 | [49] 0.779 | [58] 0.862 | [60] 0.663 | [61] 0.742 | [62] 0.905 | [66] 0.902 | [70] 0.849 | [72] 0.622 | [78] 0.854 | [82] 0.702 | [87] 0.791 | [90] 0.914

CC(=O)NCCc1c[nH]c2ccccc12
inactive: locus YAL013W, strain DEP1, hits give low values 1 | locus YAL040C, strain CLN3, hits give low values 1.01 | locus YCL061C, strain MRC1 (second series), hits give low values 1 | locus YDR150W, strain NUM1, hits give low values 1 | locus YER002W, strain NOP16, hits give low values 1 | locus YJR075W, strain HOC1, hits give low values 1 | locus YNL175C, strain NOP13, hits give low values 1.01 | locus YNL197C, strain WHI3, hits give low values 1 | locus YNL224C, strain SQS1, hits give low values 1.01 | locus YOR083W, strain WHI5 (second series), hits give low values 1.02 | locus YPL055C, strain LGE1, hits give low values 1

c1ccc2c(Cc3c[nH]c4ccccc34)c[nH]c2c1
active: [1] 0.848 | [2] 0.263 | [3] 0.785 | [4] 0.51 | [5] 0.341 | [6] 0.523 | [7] 0.515 | [8] 0.501 | [9] 0.496 | [10] 0.319 | [11] 0.543 | [12] 0.364 | [13] 0.632 | [15] 0.784 | [16] 0.824 | [18] 0.331 | [19] 0.547 | locus YDR195W, strain ref2 1.24 [resistant] | [20] 0.704 | [21] 0.459 | [22] 0.501 | [23] 0.11 | [24] 0.282 | [25] 0.779 | [26] 0.413 | [27] 0.443 | [28] 0.681 | [29] 0.455 | [30] 0.147 | [31] 0.836 | [33] 0.765 | [34] 0.154 | [35] 0.68 | [36] 0.348 | [37] 0.617 | [38] 0.615 | [39] 0.428 | [40] 0.531 | [41] 0.202 | [42] 0.635 | [43] 0.47 | [44] 0.528 | [45] 0.811 | [46] 0.518 | [47] 0.794 | [48] 0.429 | [49] 0.356 | [50] 0.54 | [51] 0.388 | [52] 0.763 | [53] 0.802 | [54] 0.421 | [55] 0.469 | [56] 0.758 | locus YLR027C, strain aat2, hits give low values 0.446 | [57] 0.648 | [58] 0.343 | [59] 0.722 | [60] 0.348 | [61] 0.235 | [62] 0.518 | [64] 0.57 | [65] 0.829 | [66] 0.324 | [67] 0.322 | [68] 0.469 | [69] 0.647 | [70] 0.506 | [71] 0.249 | [72] 0.106 | [73] 0.593 | [74] 0.644 | [75] 0.629 | [76] 0.73 | [77] 0.674 | [78] 0.531 | [79] 0.379 | [80] 0.772 | [81] 0.419 | [82] 0.43 | [83] 0.511 | [84] 0.534 | [85] 0.338 | [86] 0.219 | [87] 0.264 | [88] 0.363 | [90] 0.63 | [91] 0.652
inactive: [14] 0.939 | [17] 1 | [32] 0.958 | [63] 0.876 | [89] 1
